From PubChem
GPR151 activ: activates the human receptor GPR151 | Q8TDV0 | PathHunter beta-arrestin GPR151 cells, luminescence | activation, % at 11.2 µM | 1% of 650,000 active | AID 1508602; in the data active means activation above about 4.9%;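 further: 0% = median of compound wells and 100% = cells with positive control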
Target sequence (Q8TDV0 whole entry, looked up): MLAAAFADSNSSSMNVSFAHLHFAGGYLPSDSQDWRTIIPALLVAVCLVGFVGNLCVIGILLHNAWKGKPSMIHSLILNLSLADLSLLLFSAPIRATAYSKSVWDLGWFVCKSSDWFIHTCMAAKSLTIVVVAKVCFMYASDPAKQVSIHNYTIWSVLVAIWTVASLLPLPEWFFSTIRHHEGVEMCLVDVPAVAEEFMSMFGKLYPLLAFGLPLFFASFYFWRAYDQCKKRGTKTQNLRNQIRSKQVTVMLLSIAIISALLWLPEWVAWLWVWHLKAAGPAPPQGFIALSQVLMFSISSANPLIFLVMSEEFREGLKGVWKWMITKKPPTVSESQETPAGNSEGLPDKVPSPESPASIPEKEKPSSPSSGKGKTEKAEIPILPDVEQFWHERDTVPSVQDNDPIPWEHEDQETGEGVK
FBW7 activator: human FBW7 E3 ligase activation, primary screen. Q969H0. AlphaScreen FBW7–phospho-cyclin E peptide binding, activator screen. normalized activity (activation), % at 26.1 µM. 0.13% of 650,000 active; in the data active means normalized activity above about 1.9%;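 further: purified mutant Fbw7 with reduced substrate affinity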
TEAD-YAP block: TEAD-YAP interaction inhibition; HEK-TIYL cells, TEAD-Gal4/YAP UAS-luciferase luminescence; inhibition, % at 9.12 µM; 1.4% of 640,000 active; AID 1259422; in the data active means inhibition above about 32%;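 further: 0% = median of test compound wells and 100% = reference inhibitor wells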
MITF inh: blocks human microphthalmia-associated transcription factor | AID 1259374 | O75030 | AlphaScreen MITF homodimerization, bead proximity signal | inhibition, % at 2.6 µM | 0.91% of 650,000 active; in the data active means inhibition above about 50%;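 further: 0% = vehicle wells with protein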
MITF confirm: human MITF inhibition, confirmation; shares compounds with MITF inh; AlphaScreen MITF homodimerization, biotin/His-MITF beads; inhibition, % at 2.6 µM; 16% of 4,700 active; AID 1259372;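 active means inhibition above a cutoff derived from the DMSO control wells, cut at about 28% in these data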;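 further: 0% = MITF dimer wells with DMSO only; inhibitors lower the bead chemiluminescence by keeping MITF from dimerizing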
AS interf DR: optically interferes with AlphaScreen signal in dose response. AID 1259373. shares compounds with MITF inh. AlphaScreen optical interference counterscreen, cell-free. 6% of 480 active. IC50, µM; call rule not given here
AS interf ctr: optically interferes with AlphaScreen signal | 7.6% of 4,700 active | LysRS AlphaScreen counterscreen, signal interference, triplicate | inhibition, % at 2.6 µM | shares compounds with MITF inh | AID 1259376;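 active means inhibition above a cutoff derived from the DMSO control wells, cut at about 30% in these data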
* marks the source's active call; other numbers are inactive results; . = no result shown. Sampled rows, rich in hits. Any-hit rate of the full collection: about 3.5%.

SMILES	GPR151 activ	FBW7 activator	TEAD-YAP block	MITF inh	MITF confirm	AS interf ctr	others
O=C(COC(=O)c1c2ccccc2cc2ccccc12)NNC(=O)c1cccs1	-1.1	0.1	-0.1	5.2	.	.
O=[N+]([O-])c1ccc(N2CCN(Cc3cc(Br)cs3)CC2)cc1	1.5	0.1	6.4	55.6*	4.4	5.7
Cc1nc(NC(=O)c2cc3ccccc3o2)ccc1I	-2.5	0.5	-13.8	19.4	.	.
Cc1ncc(-c2ccccc2)o1	-1.1	0.1	-4.2	-5.0	.	.
Nc1nc(NCCOc2ccccc2)cc(NCc2ccc3c(c2)OCO3)n1	1.0	0.0	12.4	15.0	.	.
CC(=O)N/N=C/c1ccc(-c2ccc(F)c(Cl)c2)o1	1.5	-0.2	-6.2	-8.6	.	.
COC(=O)c1ccc(CN2CCN(Cc3nc4ccccc4[nH]3)CC2)o1	4.9	-0.5	3.1	73.1*	4.4	21.3
COc1ccc(NC(=O)Cn2nnc(-c3ccccc3N)n2)cc1OC	-0.1	0.1	10.1	58.0*	7.3	13.3
CCc1ccc(NC(=S)c2c(-c3ccccc3)c3c4n(c(CNc5ccc(Cl)cc5)nn24)CCCC3)cc1	-0.8	0.2	8.4	3.2	.	.
CC1CCN(C2CCN(Cc3ccccc3F)CC2)CC1	0.6	0.0	7.0	63.5*	-2.4	0.5
CCOc1cccc(OCCCNC(C)CC)c1 (configuration not stated)	-0.4	-0.2	0.8	18.6	.	.
COc1cc(C(=O)N2CCN(Cc3ccc(Br)cc3)CC2)cc(OC)c1OC	0.0	0.3	-3.0	54.5*	9.0	9.1
Clc1ccc(OCC#CCn2ccnc2)cc1	2.2	0.3	4.6	58.3*	23.4	16.2
O=C(c1cccnc1)N1CCN(Cc2ccco2)CC1	0.6	0.0	1.9	52.7*	-16.2	4.8
Cn1c(-c2ccc(F)cc2)cnc1NCc1ccc(F)cc1	-0.3	0.1	7.9	52.6*	-3.0	0.0
O=[N+]([O-])c1ccc(OCCNCc2ccco2)cc1	-2.1	0.0	-9.7	56.2*	-13.8	-5.1
CCN1CCN(c2nc3ccc(OC(=O)COc4ccccc4)cc3s2)CC1	-2.1	0.0	-34.2	11.4	.	.
CS(=O)(=O)c1cc(C#N)c(N2CCNCC2)nc1-c1ccc(Cl)cc1	1.6	0.0	3.1	0.5	.	.
COc1ccc([N+](=O)[O-])cc1NC(=O)C1(c2ccc(OC)c(OC)c2)CCCC1	0.3	0.0	-8.0	53.5*	-14.2	-6.7
CCn1nc(C(=O)Nc2nc3ccccc3s2)cc1C	-9.2	-0.1	87.6*	68.6*	-4.2	-4.8
c1cnc(Nc2nc(NCCN3CCOCC3)c3ncn(C4CCCCC4)c3n2)nc1	1.0	0.3	12.7	13.0	.	.
Clc1ccccc1CNc1nc2ccccc2c2nc(-c3ccncc3)nn12	-0.1	-0.2	-20.6	-5.7	.	.
C(=N\Nc1nncc2ccccc12)/c1ccccn1	-1.6	-0.5	77.7*	81.9*	18.0	28.5
CCOc1ccc(OCCCCN2CCNCC2)cc1	-0.3	0.0	-19.6	65.2*	11.4	11.8
Cc1cccc(NC(=O)CCC2CCN(C(=O)c3cccnc3)CC2)c1	0.4	0.7	-5.2	10.6	.	.
SMILES	GPR151 activ	FBW7 activator	TEAD-YAP block	MITF inh	MITF confirm	AS interf ctr	others
CCOC(=O)c1c(NC(=O)COC(=O)c2cc3c(s2)CCC3)sc(C(N)=O)c1C	0.1	-0.1	-1.2	50.3	.	.
O=C(CSc1nnnn1C1CCCCC1)c1ccccc1	0.0	0.1	-1.2	5.5	.	.
Cc1cc(OCCN2CCOCC2)ccc1C(C)C	-1.9	0.2	-39.4	59.5*	1.7	3.0
CCOc1ccc(/C=N/NC(=O)Cc2ccccc2)cc1	2.6	0.0	-5.8	2.0	.	.
Cc1nc2cc(N=Cc3ccc(N(C)C)cc3)ccc2s1	4.0	0.2	12.6	-7.2	.	.
Cc1ccc(C)c(N=Cc2cccc(O)c2O)c1	0.2	0.3	0.9	24.6	.	.
O=C(Cn1c(-c2ccccn2)nc2ccccc21)N/N=C/c1cn[nH]c1-c1ccccc1	0.3	0.1	10.7	13.1	.	.
O=C(Nc1ccccc1-n1ccnc1)c1ncoc1-c1ccccc1C(F)(F)F	0.8	0.1	5.6	7.5	.	.
COc1ccc(N(C)C(=O)CCc2nc(-c3ccc(C)cc3)no2)cc1	-0.6	0.0	11.8	55.8*	9.7	-4.5
COCc1cc(C)nc(SCCN(C)C)c1C#N	0.0	-0.1	-4.1	51.2*	11.4	8.4
CNCCOc1ccc(C(C)(C)c2ccccc2)cc1	-0.6	0.7	-5.5	51.6*	6.4	18.3
COc1ccc(C(=O)/C=C/Nc2ccc(I)cc2)cc1OC	-1.8	0.6	0.9	21.6	.	.
CC(=O)Nc1cccc(Nc2nc3ccccc3n3nnnc23)c1	-0.5	0.0	-13.6	9.4	.	.
CCCNC(=O)Nc1ccc(Cl)c(C(=O)O)c1	0.5	0.1	2.0	64.3*	-16.1	-8.3
O=C(O)c1ccc(Oc2ccc(N3C(=O)c4ccc(Oc5ccc([N+](=O)[O-])cc5)cc4C3=O)cc2)cc1	0.7	-0.1	-5.4	0.6	.	.
CCCCOc1ccc(N2CC(C(=O)NCCc3ccccc3)CC2=O)cc1 (configuration not stated)	1.1	0.0	4.7	-7.8	.	.
O=C(COc1ccccc1Cc1ccccc1)NNC(=O)C1CCCC1	-0.4	0.1	7.1	7.8	.	.
O=C(NCCc1ccccc1)c1ccc(Br)cc1	-3.5	-0.1	14.4	-23.0	.	.
Cc1cc2c(c(=O)[nH]1)C(=O)O/C2=C\c1ccc(C)o1	-0.6	-0.7	-0.7	54.9*	70.3*	6.6	AS interf DR=>6.86
O=S(=O)(Cc1ccccc1)N1CCN(C2CCN(Cc3ccccc3)CC2)CC1	0.1	-0.2	-10.4	65.3*	-6.7	-0.2
O=c1c2ccccc2nc(/C=C/c2cn(Cc3ccccc3)c3ccccc23)n1-c1ccc([N+](=O)[O-])cc1	0.8	-0.1	2.3	-1.4	.	.
COc1ccc(CN2CCN(CC3CC=CCC3)CC2)cc1OC (configuration not stated)	1.2	0.0	17.0	60.9*	5.0	4.1
CSCC(=O)NCC1Cc2cc(F)cc(-c3ccc(C(C)=O)s3)c2O1 (configuration not stated)	-1.5	-0.2	4.0	3.0	.	.
